High-throughput results as filed in PubChem.
An excerpt weighted towards active compounds, which were near 7.6% of everything screened.
SW480 rerep – inducers of DNA re-replication in SW480 colon cancer cells; SW480 DNA re-replication, Hoechst DNA content imaging, 48 h; 1.8% of 340,000 active; Potency, µM (highest dose often 46.1 µM), hits mostly activators; further: nearly all actives have a fitted effect of over 55% in size
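250 cells/well; 23 nL cpd via pin tool; 48 hr, 37 C, 5% CO2; Hoechst 40 min; imager read of total nuclear intensity, ex 405/em 500-530 nm.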
KB-3-1 tox – KB-3-1 parental cell cytotoxicity; KB-3-1 viability, CellTiter-Glo ATP luminescence, 72 h; Potency, µM (titrated, usually from 46.1 µM), most hits filed as cytotoxic; 1.4% of 400,000 active; further: nearly all actives have a fitted effect of over 60% in size
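KB-3-1 parental drug-naive adenocarcinoma cells in DMEM/10% FBS, incubated 72 h at 37 C with pin-transferred compounds across a concentration series. Viability by CellTiter-Glo luminescence; concentration-response curves fitted after normalization.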
KCNH2 3.1 block – KCNH2 3.1 (human) potassium channel inhibition | U2OS KCNH2 3.1, thallium flux FluxOr; hits give low values | activity change, % (tested at about 1.8 µM) | 0.95% of 340,000 active | AID 720553;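 active means maximum activity change below -70%; inconclusive means maximum activity change from -70% to -50%; inactive means maximum activity change above -50%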;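 further: thallium influx rate constant from kinetic fluorescence after stimulation buffer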
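Thallium flux via FluxOr fluorescence (Red40 quencher, 45 min loading) in U2OS cells virally expressing the KCNH2 3.1 isoform (1.77 x 10^8 /mL virus, overnight at 37 C). Rate constants from 2-min kinetic reads post-stimulation, normalised to positive and negative controls.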
KB-V1 cytotox – KB-V1 MDR subline cytotoxicity; Potency, µM (titrated, usually from 46.1 µM), most hits filed as cytotoxic; AID 1347076; 3.4% of 400,000 active; KB-V1 MDR cells viability, CellTiter-Glo, 72 h; further: nearly all actives have a fitted effect of over 60% in size
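Drug-selected KB-V1 cells, grown in DMEM lacking phenol red with 10% FBS, receive compound titrations; after three days at 37 degrees C, surviving cell ATP is quantified by CellTiter-Glo luminescence and responses normalized and curve-fitted.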
MCF10A rereplic – inducers of DNA re-replication in MCF 10A breast cells. AID 624296. Potency, µM (highest dose often 46.1 µM), usual class: activators. MCF 10A DNA re-replication, Hoechst nuclear intensity, 48 h. 2.9% of 350,000 active; further: nearly all actives have a fitted effect of over 50% in size
hERG WT inh – inhibitors of human wildtype KCNH2 potassium channel | U2OS, BacMam KCNH2, thallium flux FluxOr; hits give low values | activity change, % at 1.84 µM | 0.37% of 340,000 active | AID 720551;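 active means maximum activity change below -70%; inconclusive means maximum activity change between -70% and -50%; inactive means maximum activity change above -50%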
Target sequence (Q12809 whole entry, looked up): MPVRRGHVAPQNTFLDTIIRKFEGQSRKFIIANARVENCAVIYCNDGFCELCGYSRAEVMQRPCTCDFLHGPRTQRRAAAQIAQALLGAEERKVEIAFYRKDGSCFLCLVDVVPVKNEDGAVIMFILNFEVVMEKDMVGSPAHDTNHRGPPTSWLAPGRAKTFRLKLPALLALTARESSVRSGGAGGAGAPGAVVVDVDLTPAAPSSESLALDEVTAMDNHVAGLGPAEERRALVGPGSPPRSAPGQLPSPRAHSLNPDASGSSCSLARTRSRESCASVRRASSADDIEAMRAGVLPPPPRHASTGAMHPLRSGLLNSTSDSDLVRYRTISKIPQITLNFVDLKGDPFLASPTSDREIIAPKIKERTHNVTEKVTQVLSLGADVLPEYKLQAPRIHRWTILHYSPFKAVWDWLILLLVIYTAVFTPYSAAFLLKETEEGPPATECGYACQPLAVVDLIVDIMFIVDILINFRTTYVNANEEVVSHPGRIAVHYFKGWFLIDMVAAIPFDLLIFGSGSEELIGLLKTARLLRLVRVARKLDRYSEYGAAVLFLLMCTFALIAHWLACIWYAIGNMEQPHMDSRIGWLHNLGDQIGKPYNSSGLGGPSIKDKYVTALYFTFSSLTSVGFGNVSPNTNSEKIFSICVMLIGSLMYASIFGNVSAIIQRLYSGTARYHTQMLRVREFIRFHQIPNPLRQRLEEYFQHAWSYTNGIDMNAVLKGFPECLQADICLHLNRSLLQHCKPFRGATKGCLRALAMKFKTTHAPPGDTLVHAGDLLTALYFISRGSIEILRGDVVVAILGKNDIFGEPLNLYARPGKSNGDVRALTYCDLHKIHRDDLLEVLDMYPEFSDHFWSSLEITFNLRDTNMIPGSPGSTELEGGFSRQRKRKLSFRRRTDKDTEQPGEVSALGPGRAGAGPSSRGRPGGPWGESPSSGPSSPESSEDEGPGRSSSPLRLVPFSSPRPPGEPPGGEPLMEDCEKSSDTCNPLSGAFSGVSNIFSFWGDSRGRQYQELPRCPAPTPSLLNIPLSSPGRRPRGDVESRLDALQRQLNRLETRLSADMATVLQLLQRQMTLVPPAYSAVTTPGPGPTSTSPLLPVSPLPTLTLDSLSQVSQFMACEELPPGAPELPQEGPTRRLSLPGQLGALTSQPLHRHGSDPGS
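U2OS cells transduced with wild-type KCNH2 virus are loaded with FluxOr dye for 45 min, and thallium flux is measured in kinetic reads before and after stimulation buffer. Rate constants are normalized to DMSO controls.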
Of the large screens only hits and unclear results are named; the others gave an inactive call. Unless noted, the call rests on the fitted dose curve; in most records, active means well fitted curve in the direction sought with a large enough effect; inconclusive means small, poorly fitted or top-dose-only effect, or another doubt; inactive means no such curve, though single readings can be large; an effect the other way counts as inactive or inconclusive.

Cc1ccc(NC(=S)N/N=C/c2ccc([N+](=O)[O-])s2)cc1	SW480 rerep 6.5µM, KB-3-1 tox inconclusive, KB-V1 cytotox inconclusive, MCF10A rereplic 10µM
COc1cc(C(=O)OCC(=O)c2cc(C)n(C)c2C)cc(OC)c1OC	SW480 rerep inconclusive, KB-3-1 tox inconclusive, KB-V1 cytotox 5.2µM, MCF10A rereplic inconclusive
Cc1ccc(-n2nc3c(=O)n(CCCC(=O)NCc4ccccc4Cl)nc(C)c3c2C)cc1	none
COC(=O)c1cc2c(ccn2-c2ccc(F)cc2)n1Cc1cccc(OC)c1	SW480 rerep inconclusive, KB-V1 cytotox 13µM, MCF10A rereplic inconclusive
CCCCCCCCCC[n+]1cccc2cc(Cl)ccc21	KB-3-1 tox 5.17µM (no result: SW480 rerep, KCNH2 3.1 block, MCF10A rereplic, hERG WT inh)
Nc1[nH]c(C(=O)c2ccc(Br)cc2)c(-c2ccc(Br)cc2)c1C(=O)NCCc1c[nH]c2ccccc12	KB-3-1 tox inconclusive, KB-V1 cytotox 21µM (no result: SW480 rerep, KCNH2 3.1 block, MCF10A rereplic, hERG WT inh)
Cc1[nH]c2ccccc2c1/C=N/n1cnnc1	none
Cc1ccccc1NC(=O)c1cccc(Cn2cc(Br)c([N+](=O)[O-])n2)c1	none
Nc1[nH]n2c(=O)c3c(nc2c1N=Nc1ccc(Cl)cc1)CCCC3	KB-3-1 tox inconclusive, KB-V1 cytotox inconclusive
CS(=O)(=O)N1CCc2cc(C(=O)Nc3cccc(F)c3)ccc21	none (no result: SW480 rerep, KCNH2 3.1 block, MCF10A rereplic, hERG WT inh)
C=C1C(=O)OC2C1C(OC(=O)C(C)=CC)CC(=C)C1C(O)C3OC3(C)C21O (configuration not stated)	SW480 rerep 21µM, MCF10A rereplic 13µM
O=C(Nc1ccc(Cc2ccncc2)cc1)C1CC1	KB-V1 cytotox inconclusive, MCF10A rereplic inconclusive
CC(SC#N)C(=O)C12CC3CC(CC(C3)C1)C2 (configuration not stated)	SW480 rerep inconclusive, KB-3-1 tox 21µM, MCF10A rereplic 18µM
Cc1ccc(NC(=O)[C@H](NC(=O)[C@@H]2Cc3ccccc3CN2)c2ccccc2)cc1C	MCF10A rereplic 26µM
Cc1cccc2c3c([nH]c12)CCNC3	none
COC(=O)[C@]12CCCCC=C1N(Cc1ccccc1)C(=O)[C@H](CC(=O)NCCCCc1ccccc1)C2	KB-V1 cytotox inconclusive (no result: SW480 rerep, KCNH2 3.1 block, MCF10A rereplic, hERG WT inh)
CC(=O)n1cc([C@@H]2C=C(C(=O)NCc3ccccc3)O[C@H](OCc3ccc(CO)cc3)C2)c2ccccc21	MCF10A rereplic 13µM (no result: KCNH2 3.1 block, hERG WT inh)
c1ccc2c(N3CCOCC3)nc(N3CCOCC3)nc2c1	none
CCn1cc(CN(C)C(=O)/C=C/c2ccc([N+](=O)[O-])cc2)c(C)n1	KB-V1 cytotox 18µM
CCn1c(SCC(=O)Nc2nccs2)nnc1-c1ccccn1	none
CCNC(=O)/C(C#N)=C/c1c(N(Cc2ccccc2)Cc2ccccc2)nc2ccccn2c1=O	KB-3-1 tox inconclusive, KB-V1 cytotox 2.91µM
CCOc1ccc(OCc2ccc(C(=O)NCc3ccncc3)o2)cc1	KB-V1 cytotox inconclusive, MCF10A rereplic 18.4µM
Cc1ccc(-c2nnc(SCC(=O)N/N=C/c3ccccc3C(=O)O)n2-c2ccc(C)cc2)cc1	none
Cc1ccc(OCC(=O)N(Cc2ccccc2)C(C)C)c([N+](=O)[O-])n1	none
COCCCNC(=S)N(CCO)Cc1cc2cc3c(cc2[nH]c1=O)OCO3	MCF10A rereplic inconclusive
O=C1CC(c2ccc(Br)cc2)c2c(ccc3ccccc23)N1 (configuration not stated)	none (no result: SW480 rerep, KCNH2 3.1 block, MCF10A rereplic, hERG WT inh)
CC1CC(C)CN(S(=O)(=O)c2ccc(C(=O)Nc3nnc(C4CC4)o3)cc2)C1 (configuration not stated)	KB-3-1 tox inconclusive, KB-V1 cytotox 5.17µM
CCCCCC(=O)N1C[C@@H](O)[C@H](n2cc(COC(=O)c3ccccc3)nn2)C[C@@H]1c1ccc(OC)cc1	none (no result: SW480 rerep, MCF10A rereplic)
COc1ccc(N/N=C(\C=N\O)C(=O)c2ccc(OC)cc2)cc1	SW480 rerep inconclusive, KB-3-1 tox inconclusive, MCF10A rereplic 6.5µM (no result: KCNH2 3.1 block)
Cc1cccc(NS(=O)(=O)c2cc(C(=O)OC(C)C(=O)NCc3ccc4c(c3)OCO4)ccc2C)c1 (configuration not stated)	KB-V1 cytotox 15µM
Cc1cccc(N/C=C/c2onc(C)c2[N+](=O)[O-])c1	KB-3-1 tox inconclusive
Cc1ccccc1OCC(O)CNC1CCC(NCC(O)COc2ccccc2C)CC1 (configuration not stated)	SW480 rerep 4.1µM, KB-3-1 tox 3.3µM, KB-V1 cytotox 18µM, MCF10A rereplic inconclusive
O=C(CN1CCCCCC1)Nc1ccc(Oc2ccccc2)cc1	SW480 rerep inconclusive, KCNH2 3.1 block -96, MCF10A rereplic inconclusive
COc1ccc(NC(=S)NNC(=O)c2ccccc2OC(F)F)cc1	SW480 rerep 0.58µM, MCF10A rereplic inconclusive
COc1cc(SC)ccc1C(=O)NCc1ccccc1	KB-V1 cytotox 20.6µM
CC(C)(C)NCC(O)COc1ccc(NC(=O)NC2CCCCC2)cc1 (configuration not stated)	none (no result: KB-3-1 tox, KCNH2 3.1 block, KB-V1 cytotox, hERG WT inh)
CC(C)NC(=O)Nc1ccc2c(c1)C(=O)N([C@H](C)CO)C[C@H](C)[C@@H](CN(C)S(=O)(=O)c1ccc(F)cc1)O2	none
Cc1cc(C)c(C(=O)C(C)OC(=O)c2ccc(Cl)nc2)cc1C (configuration not stated)	none
Cc1ccc(C)c(NC(=S)NC23CN4CN(CN(C4)C2)C3)c1	none
CN(Cc1ccccc1)C(=O)c1ncn(C)c1C(=O)N(C)Cc1ccccc1	none (no result: KCNH2 3.1 block, hERG WT inh)
C=CCSC1=NC(=O)/C(=C/c2cccs2)S1	MCF10A rereplic 18µM
CCOc1ccccc1NC(=O)c1sc2nc(C)cc(C)c2c1N	none (no result: SW480 rerep, KCNH2 3.1 block, MCF10A rereplic, hERG WT inh)
Cc1cc(NC(=O)CCCC(=O)N(c2ccccc2)C(C(=O)NC2CCCCC2)c2cccs2)no1 (configuration not stated)	KB-V1 cytotox 2.1µM
COc1ccc(C2=NN(C(=O)CSc3nnc(C)n3C)C(c3ccco3)C2)cc1 (configuration not stated)	none (no result: hERG WT inh)
O=C(Nc1ccccc1)c1cc2ccccc2o1	none
CCCn1c(SCC(=O)NCCc2ccccc2)nnc1-c1ccco1	none
COc1ccc(NC(=O)c2oc3ccc(S(=O)(=O)N4CCCCC4)cc3c2C)cc1	KB-V1 cytotox 6.5µM (no result: SW480 rerep, KCNH2 3.1 block, MCF10A rereplic, hERG WT inh)
O=C(COC(=O)CCC(=O)c1ccc(F)cc1)Nc1cccc(S(=O)(=O)N2CCCC2)c1	none
Cn1c(CSCc2ccc(F)cc2)nnc1SCC(=O)Nc1nccs1	KB-3-1 tox inconclusive, KB-V1 cytotox 23µM
CN(CC(=O)Nc1ccccc1Cl)C(=O)COC(=O)C1=COCCO1	none
Cc1n(Cc2ccccc2)c2ccccc2[n+]1Cc1ccccc1	KB-3-1 tox 6.5µM
